From PMC9838217, “Structure of SALL4 zinc finger domain reveals link between AT-rich DNA binding and Okihiro syndrome”
Changes are numbered by the printed parent chain.

Target: T1, SALL4 ZFC4 R900W (HT-SELEX) (Mus musculus, UniProt Q8BX22 870-940, R900W)
T1 sequence: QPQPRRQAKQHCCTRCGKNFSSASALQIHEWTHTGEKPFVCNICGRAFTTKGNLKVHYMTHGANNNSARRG
Test: HT-SELEX; high values mean tight binding
Conditions: protein: recombinant; vector His6-GST; dsDNA, one strand shown
Procedure, shortened: (§1)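 In triplicate selections of up to 6 cycles, purified recombinant mouse SALL4 zinc finger cluster 4 (residues 870–940, 1 µg) was incubated 10 min at room temperature with library DNA (1.5 µg, then 200 ng) in 100 µl of 10 mM Tris–HCl pH 7.5, 50 mM NaCl, poly(dI-dC) and DTT, and complexes were captured on Ni2+ beads, washed and PCR-amplified. Sequencing was done on MiSeq with scanning for 6-mers. The binding signal is each canonical k-mer's read fraction, reported as fold change against the initial random library.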

| Sequence | binding signal [fold-change vs cycle 0] |
| --- | --- |
| ACTCCA | 1.03 ± 0.0645 |
| CAGATA | 1.33 ± 0.0549 |
| ATTGTG | 1.18 ± 0.0444 |
| CTCAAA | 1.2 ± 0.0701 |
| AAACCT | 1.34 ± 0.0189 |
| ACTGAG | 1.01 ± 0.0326 |
| ACAAAC | 1.23 ± 0.0488 |
| AAACGA | 1.16 ± 0.0331 |
| ATCCTG | 1.02 ± 0.0483 |
| ATACCA | 1.39 ± 0.0221 |
| GCTTTA | 1.09 ± 0.0574 |
| ATTTGG | 1.09 ± 0.0268 |

Target: T2, SALL4 ZFC4 G921D (HT-SELEX) (Mus musculus, UniProt Q8BX22 870-940, G921D)
T2 sequence: T1 sequence with W31R, G52D
Test: HT-SELEX; high values mean tight binding
Conditions: protein: recombinant; vector His6-GST; dsDNA, one strand shown
Procedure, shortened: as §1

| Sequence | binding signal [fold-change vs cycle 0] |
| --- | --- |
| AATCCT | 1.47 ± 0.113 |
| AAGGTA | 1.42 ± 0.11 |
| GATCAA | 1.36 ± 0.0523 |
| ATGTAG | 1.34 ± 0.129 |
| AAGGAT | 1.54 ± 0.145 |
| AAGGGT | 1.01 ± 0.0322 |
| AGTCAG | 0.958 ± 0.0631 |
| ACTTCA | 1.4 ± 0.125 |
| CATGAA | 1.36 ± 0.0809 |
| GAGGAA | 1.03 ± 0.0774 |
| AATACC | 1.3 ± 0.0234 |
| ACTAGG | 1.01 ± 0.0534 |
| AAGATG | 1.39 ± 0.12 |
| CTCTTC | 1.238 ± 0.012 |
| CCTATA | 1.35 ± 0.0515 |
| AAACGA | 1.16 ± 0.0214 |
| AACTGA | 1.35 ± 0.0948 |
| AATCAG | 1.32 ± 0.103 |
| AGCATA | 1.26 ± 0.0447 |
| AGGTAA | 1.45 ± 0.089 |
| GAAAAC | 1.19 ± 0.0327 |
| ACATGT | 1.4 ± 0.056 |
| AACTAG | 1.31 ± 0.0994 |
